Assay results from the supplement of paper PMC6555819.

Legend:
Assay in all cases: PBM binding z-score (relative to random genomic background probes); higher = stronger binding; sequences stand for … in GC…GCGATTGACAGCGTAGAATGAAGG
[1] = test system: FXR:RXRa (NR concentration 270 nM, RXRa partner concentration 90 nM)
Method in brief: (§1)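 The probes on custom Agilent 4×180K protein-binding microarrays were double-stranded, with 34-nt variable regions bearing direct-repeat seeds, single-nucleotide variants, half-site ablations and random human genomic background sequences. Incubation lasted 1 h with ligand-free nuclear receptor dimers in PBS pH 7.4, 2% milk, 0.02% Triton X-100, 1 mM DTT, 0.2 mg/mL BSA and 0.4 mg/ml salmon testes DNA. Antibodies against each partner (one per run) detected bound dimers, and fluorescence scans were regression-normalized. Binding z-scores take the random background probes as reference.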

[2] = test system: LXRa:RXRa (NR concentration 270 nM, RXRa partner concentration 90 nM)
Method in brief: as §1

[3] = test system: LXRa homodimer (NR concentration 270 nM)
Method in brief: as §1

[4] = test system: LXRb:RXRa (NR concentration 270 nM, RXRa partner concentration 90 nM)
Method in brief: as §1

[5] = test system: LXRb homodimer (NR concentration 270 nM)
Method in brief: as §1

[6] = test system: PPARa:RXRa (NR concentration 270 nM, RXRa partner concentration 90 nM)
Method in brief: as §1

[7] = test system: PPARg:RXRa (NR concentration 180 nM, RXRa partner concentration 90 nM)
Method in brief: as §1

[8] = test system: PPARg:RXRa 270nM:90nM, anti-RXR (NR concentration 270 nM, RXRa partner concentration 90 nM)
Method in brief: as §1

[9] = test system: PPARg:RXRa 30nM:10nM, anti-RXR (NR concentration 30 nM, RXRa partner concentration 10 nM)
Method in brief: as §1

[10] = test system: PPARg:RXRa 90nM:30nM, anti-RXR (NR concentration 90 nM, RXRa partner concentration 30 nM)
Method in brief: as §1

[11] = test system: PPARg:RXRa DBDmut IVT, anti-RXR (DBD mutation: RXRa K156A/R161A, NR concentration 270 nM, RXRa partner concentration 90 nM)
Method in brief: as §1

[12] = test system: PPARg:RXRa IVT, anti-PPARg (NR concentration 270 nM, RXRa partner concentration 90 nM)
Method in brief: as §1

[13] = test system: PPARg DBDmut:RXRa IVT, anti-PPARg (DBD mutation: PPARg1 K132A/R137A, NR concentration 270 nM, RXRa partner concentration 90 nM)
Method in brief: as §1

[14] = test system: PPARg DBDmut IVT, anti-PPARg (DBD mutation: PPARg1 K132A/R137A, NR concentration 270 nM)
Method in brief: as §1

[15] = test system: PPARg homodimer (NR concentration 180 nM)
Method in brief: as §1

[16] = test system: PXR:RXRa (NR concentration 270 nM, RXRa partner concentration 90 nM)
Method in brief: as §1

[17] = test system: PXR homodimer (NR concentration 270 nM)
Method in brief: as §1

[18] = test system: RARa:RXR (NR concentration 270 nM, RXRa partner concentration 90 nM)
Method in brief: as §1

[19] = test system: RARa homodimer (NR concentration 270 nM)
Method in brief: as §1

[20] = test system: RARb:RXRa (NR concentration 270 nM, RXRa partner concentration 90 nM)
Method in brief: as §1

Sequence	PBM binding z-score [1]	PBM binding z-score [2]	PBM binding z-score [3]	PBM binding z-score [4]	PBM binding z-score [5]	PBM binding z-score [6]	PBM binding z-score [7]	PBM binding z-score [8]	PBM binding z-score [9]	PBM binding z-score [10]	PBM binding z-score [11]	PBM binding z-score [12]	PBM binding z-score [13]	PBM binding z-score [14]	PBM binding z-score [15]	PBM binding z-score [16]	PBM binding z-score [17]	PBM binding z-score [18]	PBM binding z-score [19]	PBM binding z-score [20]
CCTAGTTGGTCAATGTCACACACGCTATAGGTAC	0.436	0.678	0.613	1.1	1.1	0.77	1.17	0.745	0.448	0.257	1.5	1.6	1.25	1.28	1.57	0.71	0.574	0.851	1.91	1.4
CAAACTAGGTCAAATGTCAAAGTCGAGCCAACCA	5.99	4.61	1.45	3.78	1.49	6.77	11.8	9.72	9.92	10.8	8.77	8.6	1.94	1.58	2.71	3.16	0.325	4.96	1.02	4.26
CAAACTAGGTCAAGAGGTCAATGTCCGCTTCCCG	6.4	6.19	5.74	4.72	1.58	6.11	9.5	7.94	6.68	8	8.38	8.12	2.46	0.644	3.95	5.63	1.52	6.79	2.12	5.3
CCTCGGAGGACAGAAGTTCAGAGCTGTCCGCTTT	-0.0968	0.116	-0.259	-0.479	-0.948	-0.198	-0.643	-0.616	-1.24	-0.788	-0.783	-0.951	-1.61	-1.82	-0.0548	0.556	-0.104	-0.223	-0.677	1.59
TCTTGTAGATCAAGCAGGTTATGAAAGCCTGAGT	0.147	0.219	-0.495	0.124	-0.429	0.732	-0.162	1.27	2.34	1.89	1.29	0.311	0.244	0.263	-0.854	0.4	0.201	0.334	-0.519	0.176
CCTAGTTTGTCAAGGTCACACACGCTATAGGTAC	4.49	4.38	3.27	3.87	1.42	4.14	2.44	2.78	0.971	1.93	1.6	2.96	1.92	1.48	4.48	4.71	5.83	4.57	2.66	4.18
CCTACTGGGCCAAAAGTCATTGATTCCAATGCTC	-0.29	0.0265	-0.0792	0.111	-0.713	3.54	7.06	7.89	8.84	9.3	4.9	4.42	-0.0689	-0.159	0.216	-0.153	-0.589	0.273	0.25	0.447
TCATATAGGTAAATGCTACGTGAAAGTCCGATCT	0.931	0.681	0.145	0.726	0.254	0.91	0.924	2.02	3.64	2.58	3.82	2.01	1.39	1.49	0.811	0.667	0.362	0.641	0.913	0.222
